Columns and labels:
Assay in all cases: DAPPL (digital affinity profiling via proximity ligation, sequencing); 10 mM Tris-HCl pH 7.5, 50 mM NaCl, 1 mM DTT, 4% glycerol, room temperature, 30 min; GST-TFs on glutathione beads, 16-mer random dsDNA library, 0.1% formaldehyde crosslink after washing; high values mean tight binding
Conditions in all cases: protein: recombinant; tags: N-terminal GST; dsDNA, one strand shown
ERF = molecular target: T1, ERF (Homo sapiens, UniProt P50548 1-548)
T1 sequence: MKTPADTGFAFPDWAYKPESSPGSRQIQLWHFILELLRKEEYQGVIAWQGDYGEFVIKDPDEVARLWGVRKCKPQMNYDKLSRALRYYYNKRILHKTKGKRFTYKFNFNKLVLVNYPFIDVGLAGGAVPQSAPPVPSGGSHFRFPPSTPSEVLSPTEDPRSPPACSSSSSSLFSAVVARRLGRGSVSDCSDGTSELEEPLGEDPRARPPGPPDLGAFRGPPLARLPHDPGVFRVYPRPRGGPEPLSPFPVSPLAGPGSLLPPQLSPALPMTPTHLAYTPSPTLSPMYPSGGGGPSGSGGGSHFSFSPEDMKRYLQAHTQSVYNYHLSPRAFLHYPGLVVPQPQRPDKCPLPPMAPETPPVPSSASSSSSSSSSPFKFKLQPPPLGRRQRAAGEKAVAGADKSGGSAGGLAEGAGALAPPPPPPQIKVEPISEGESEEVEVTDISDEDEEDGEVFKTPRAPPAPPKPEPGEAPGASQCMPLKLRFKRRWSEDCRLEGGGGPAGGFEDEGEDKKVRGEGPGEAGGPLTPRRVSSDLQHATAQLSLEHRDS
Method in brief: (§1)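 Binding signal is defined as a hexamer's read frequency for one factor over its frequency for the tag-only sample. To obtain reads, GST-fused human transcription factors were expressed in yeast, captured on glutathione beads, barcoded with DNA and pooled with that sample. Pools met 200 nmole of a 16-mer random double-stranded DNA library in Tris/NaCl/DTT/glycerol buffer for 30 min at room temperature before washing, 0.1% formaldehyde crosslinking, proximity ligation (BsaI/T4 ligase, 1 h, 37 °C), PCR and Illumina NextSeq500 sequencing.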

ETV3L = molecular target: T2, ETV3L (Homo sapiens, UniProt Q6ZN32 1-361)
T2 sequence: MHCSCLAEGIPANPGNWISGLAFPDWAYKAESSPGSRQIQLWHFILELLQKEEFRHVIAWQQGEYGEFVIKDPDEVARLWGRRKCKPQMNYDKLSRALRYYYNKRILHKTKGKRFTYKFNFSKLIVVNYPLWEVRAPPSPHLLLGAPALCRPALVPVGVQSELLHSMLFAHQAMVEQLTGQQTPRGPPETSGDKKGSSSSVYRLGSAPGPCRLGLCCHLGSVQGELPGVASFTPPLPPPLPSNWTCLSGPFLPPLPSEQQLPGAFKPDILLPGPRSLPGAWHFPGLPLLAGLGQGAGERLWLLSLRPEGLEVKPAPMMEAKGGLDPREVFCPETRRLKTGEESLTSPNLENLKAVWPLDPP
Method in brief: as §1

ETS2 = molecular target: T3, ETS2 (Homo sapiens, UniProt P15036 1-469)
T3 sequence: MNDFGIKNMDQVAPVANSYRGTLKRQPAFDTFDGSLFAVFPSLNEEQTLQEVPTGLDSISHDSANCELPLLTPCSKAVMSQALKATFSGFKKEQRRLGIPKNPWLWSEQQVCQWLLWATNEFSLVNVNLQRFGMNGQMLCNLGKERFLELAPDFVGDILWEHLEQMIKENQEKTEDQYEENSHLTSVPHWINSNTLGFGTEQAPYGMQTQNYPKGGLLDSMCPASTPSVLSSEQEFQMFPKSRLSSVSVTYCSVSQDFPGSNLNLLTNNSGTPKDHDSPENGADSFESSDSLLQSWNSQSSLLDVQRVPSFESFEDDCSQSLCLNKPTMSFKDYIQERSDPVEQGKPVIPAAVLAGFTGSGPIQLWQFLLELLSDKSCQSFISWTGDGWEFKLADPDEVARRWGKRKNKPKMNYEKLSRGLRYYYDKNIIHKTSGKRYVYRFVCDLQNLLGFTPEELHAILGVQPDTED
Method in brief: as §1

SPDEF = molecular target: T4, SPDEF (Homo sapiens, UniProt O95238 1-335)
T4 sequence: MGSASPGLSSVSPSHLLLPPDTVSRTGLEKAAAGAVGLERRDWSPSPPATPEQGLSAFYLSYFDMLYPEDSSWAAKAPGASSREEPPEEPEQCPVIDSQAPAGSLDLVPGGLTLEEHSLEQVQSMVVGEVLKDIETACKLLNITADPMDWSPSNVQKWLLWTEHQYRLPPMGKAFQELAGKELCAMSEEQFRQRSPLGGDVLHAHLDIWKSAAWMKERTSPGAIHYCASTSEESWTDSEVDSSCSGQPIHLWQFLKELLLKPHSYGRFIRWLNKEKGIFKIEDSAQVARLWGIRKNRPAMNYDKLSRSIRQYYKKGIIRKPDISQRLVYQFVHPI
Method in brief: as §1

ELF5 = molecular target: T5, ELF5 (Homo sapiens, UniProt Q9UKW6-2 1-255)
T5 sequence: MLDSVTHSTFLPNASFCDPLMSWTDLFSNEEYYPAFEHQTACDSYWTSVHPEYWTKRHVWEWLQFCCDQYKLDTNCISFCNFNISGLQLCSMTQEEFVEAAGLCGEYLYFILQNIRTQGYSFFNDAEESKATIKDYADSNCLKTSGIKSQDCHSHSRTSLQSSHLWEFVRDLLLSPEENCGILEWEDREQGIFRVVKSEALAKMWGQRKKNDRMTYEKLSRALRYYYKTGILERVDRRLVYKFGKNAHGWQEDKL
Method in brief: as §1

ETV3 = molecular target: T6, ETV3 (Homo sapiens, UniProt P41162-2 1-143)
T6 sequence: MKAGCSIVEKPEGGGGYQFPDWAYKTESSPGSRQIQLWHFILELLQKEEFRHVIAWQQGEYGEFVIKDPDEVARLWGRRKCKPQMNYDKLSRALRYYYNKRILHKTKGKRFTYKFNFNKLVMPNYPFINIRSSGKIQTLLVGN
Method in brief: as §1

ETV6 = ETV6 (Homo sapiens, UniProt P41212 1-452)
Sequence of ETV6 (P41212 whole entry): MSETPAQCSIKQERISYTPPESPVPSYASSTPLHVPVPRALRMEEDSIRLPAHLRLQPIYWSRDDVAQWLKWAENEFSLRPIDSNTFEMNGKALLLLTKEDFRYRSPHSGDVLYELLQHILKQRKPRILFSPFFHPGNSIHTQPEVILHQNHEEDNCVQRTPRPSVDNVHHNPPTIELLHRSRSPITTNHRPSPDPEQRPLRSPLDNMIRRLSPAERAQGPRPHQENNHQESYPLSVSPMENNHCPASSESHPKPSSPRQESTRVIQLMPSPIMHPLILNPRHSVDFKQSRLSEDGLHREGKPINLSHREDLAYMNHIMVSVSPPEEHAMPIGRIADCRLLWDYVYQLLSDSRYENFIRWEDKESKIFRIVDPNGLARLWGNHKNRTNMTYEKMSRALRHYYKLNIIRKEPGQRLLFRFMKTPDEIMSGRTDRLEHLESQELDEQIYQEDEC
Method in brief: as §1

ETV7 = molecular target: T7, ETV7 (Homo sapiens, UniProt Q9Y603 1-341)
T7 sequence: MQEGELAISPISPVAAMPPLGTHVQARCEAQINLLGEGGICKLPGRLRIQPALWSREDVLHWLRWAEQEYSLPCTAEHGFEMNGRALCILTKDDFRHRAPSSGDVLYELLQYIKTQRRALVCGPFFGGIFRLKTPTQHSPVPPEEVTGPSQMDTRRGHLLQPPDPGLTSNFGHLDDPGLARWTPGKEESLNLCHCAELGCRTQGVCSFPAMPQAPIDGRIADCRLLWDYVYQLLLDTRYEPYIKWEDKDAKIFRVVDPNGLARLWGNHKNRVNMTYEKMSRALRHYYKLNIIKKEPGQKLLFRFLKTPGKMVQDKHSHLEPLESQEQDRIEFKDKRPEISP
Method in brief: as §1

Sequence | binding signal (ERF) | binding signal (ETV3L) | binding signal (ETS2) | binding signal (SPDEF) | binding signal (ELF5) | binding signal (ETV3) | binding signal (ETV6) | binding signal (ETV7)
TTGCGT | 1.21 fold enrichment (6-mer frequency, TF over GST control) | 1.03 fold enrichment (6-mer frequency, TF over GST control) | 1.08 fold enrichment (6-mer frequency, TF over GST control) | 1.03 fold enrichment (6-mer frequency, TF over GST control) | 1.03 fold enrichment (6-mer frequency, TF over GST control) | 1.03 fold enrichment (6-mer frequency, TF over GST control) | 1.13 fold enrichment (6-mer frequency, TF over GST control) | –
TCACAA | 1.23 fold enrichment (6-mer frequency, TF over GST control) | 1.14 fold enrichment (6-mer frequency, TF over GST control) | 1.23 fold enrichment (6-mer frequency, TF over GST control) | 1.19 fold enrichment (6-mer frequency, TF over GST control) | 1.11 fold enrichment (6-mer frequency, TF over GST control) | 1.08 fold enrichment (6-mer frequency, TF over GST control) | 1.03 fold enrichment (6-mer frequency, TF over GST control) | –
GCTCAG | 1.18 fold enrichment (6-mer frequency, TF over GST control) | 1.16 fold enrichment (6-mer frequency, TF over GST control) | 1.06 fold enrichment (6-mer frequency, TF over GST control) | 1.09 fold enrichment (6-mer frequency, TF over GST control) | 1.01 fold enrichment (6-mer frequency, TF over GST control) | 1.1 fold enrichment (6-mer frequency, TF over GST control) | 1.13 fold enrichment (6-mer frequency, TF over GST control) | –
CGCTTG | 1.06 fold enrichment (6-mer frequency, TF over GST control) | 1.01 fold enrichment (6-mer frequency, TF over GST control) | 1.22 fold enrichment (6-mer frequency, TF over GST control) | 1.09 fold enrichment (6-mer frequency, TF over GST control) | – | 1.06 fold enrichment (6-mer frequency, TF over GST control) | 1.11 fold enrichment (6-mer frequency, TF over GST control) | 1.01 fold enrichment (6-mer frequency, TF over GST control)
GCATTC | 1.16 fold enrichment (6-mer frequency, TF over GST control) | 1.07 fold enrichment (6-mer frequency, TF over GST control) | 1.08 fold enrichment (6-mer frequency, TF over GST control) | 1.1 fold enrichment (6-mer frequency, TF over GST control) | 1.06 fold enrichment (6-mer frequency, TF over GST control) | 1.17 fold enrichment (6-mer frequency, TF over GST control) | 1.19 fold enrichment (6-mer frequency, TF over GST control) | –
TAATCG | 1.06 fold enrichment (6-mer frequency, TF over GST control) | 1.09 fold enrichment (6-mer frequency, TF over GST control) | 1.08 fold enrichment (6-mer frequency, TF over GST control) | 1.05 fold enrichment (6-mer frequency, TF over GST control) | 1.05 fold enrichment (6-mer frequency, TF over GST control) | – | 1.05 fold enrichment (6-mer frequency, TF over GST control) | –
TGTGGA | 1.15 fold enrichment (6-mer frequency, TF over GST control) | 1.17 fold enrichment (6-mer frequency, TF over GST control) | 1.02 fold enrichment (6-mer frequency, TF over GST control) | 1.1 fold enrichment (6-mer frequency, TF over GST control) | 1.02 fold enrichment (6-mer frequency, TF over GST control) | 1.02 fold enrichment (6-mer frequency, TF over GST control) | 1.07 fold enrichment (6-mer frequency, TF over GST control) | –
TAACAG | 1.05 fold enrichment (6-mer frequency, TF over GST control) | 1.05 fold enrichment (6-mer frequency, TF over GST control) | 1.03 fold enrichment (6-mer frequency, TF over GST control) | 1.11 fold enrichment (6-mer frequency, TF over GST control) | – | 1.02 fold enrichment (6-mer frequency, TF over GST control) | 1 fold enrichment (6-mer frequency, TF over GST control) | 1.09 fold enrichment (6-mer frequency, TF over GST control)
TCAATG | 1.11 fold enrichment (6-mer frequency, TF over GST control) | 1.05 fold enrichment (6-mer frequency, TF over GST control) | 1.06 fold enrichment (6-mer frequency, TF over GST control) | 1.12 fold enrichment (6-mer frequency, TF over GST control) | – | 1.06 fold enrichment (6-mer frequency, TF over GST control) | 1.05 fold enrichment (6-mer frequency, TF over GST control) | –
CATGCC | 1.12 fold enrichment (6-mer frequency, TF over GST control) | 1 fold enrichment (6-mer frequency, TF over GST control) | 1.05 fold enrichment (6-mer frequency, TF over GST control) | 1.09 fold enrichment (6-mer frequency, TF over GST control) | 1.05 fold enrichment (6-mer frequency, TF over GST control) | 1.22 fold enrichment (6-mer frequency, TF over GST control) | 1.15 fold enrichment (6-mer frequency, TF over GST control) | –
